Laboratory results as given in the supplement of paper PMC6411743.
± gives the standard deviation of the averaged measurements. Targets with the largest changes are over-represented here; the source holds about 5,400 in all.

Compound: Nc1nc2c(ncn2[C@@H]2O[C@H](COP(=O)(O)OP(=O)(O)OP(=O)(O)O)[C@@H](O)[C@H]2O)c(=O)[nH]1 [guanosine triphosphate]
Test: NP40-soluble protein abundance relative to vehicle (solubility fold change) (ratio); higher = more soluble protein in presence of GTP
Method: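 Solubility proteome profiling in Jurkat crude lysate. Lysate was treated with Mg-GTP (0.1-10 mM) for 10 min at room temperature and 3 min at 37 °C, then solubilised with 0.8% NP40 and benzonase, followed by ultracentrifugation. Proteins were quantified by TMT10 LC-MS/MS; the value is the NP40-soluble abundance relative to the NP40-processed vehicle, from 3 independent experiments.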

Sequence of UniProt Q9Y3T6 (Q9Y3T6 whole entry, one chain of several): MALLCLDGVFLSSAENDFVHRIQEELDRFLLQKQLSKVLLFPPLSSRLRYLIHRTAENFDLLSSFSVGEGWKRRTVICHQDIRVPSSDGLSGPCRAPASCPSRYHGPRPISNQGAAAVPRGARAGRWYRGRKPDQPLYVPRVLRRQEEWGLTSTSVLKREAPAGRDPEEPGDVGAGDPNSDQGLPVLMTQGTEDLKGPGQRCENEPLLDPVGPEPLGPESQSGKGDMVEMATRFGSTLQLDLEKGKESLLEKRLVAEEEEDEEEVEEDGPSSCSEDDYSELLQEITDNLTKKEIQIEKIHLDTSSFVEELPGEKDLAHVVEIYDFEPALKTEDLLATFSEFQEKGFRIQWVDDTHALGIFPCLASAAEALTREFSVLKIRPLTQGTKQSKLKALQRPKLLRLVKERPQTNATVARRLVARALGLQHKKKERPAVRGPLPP
Sequence of UniProt Q03154 (Q03154 whole entry, looked up, other chains not shown): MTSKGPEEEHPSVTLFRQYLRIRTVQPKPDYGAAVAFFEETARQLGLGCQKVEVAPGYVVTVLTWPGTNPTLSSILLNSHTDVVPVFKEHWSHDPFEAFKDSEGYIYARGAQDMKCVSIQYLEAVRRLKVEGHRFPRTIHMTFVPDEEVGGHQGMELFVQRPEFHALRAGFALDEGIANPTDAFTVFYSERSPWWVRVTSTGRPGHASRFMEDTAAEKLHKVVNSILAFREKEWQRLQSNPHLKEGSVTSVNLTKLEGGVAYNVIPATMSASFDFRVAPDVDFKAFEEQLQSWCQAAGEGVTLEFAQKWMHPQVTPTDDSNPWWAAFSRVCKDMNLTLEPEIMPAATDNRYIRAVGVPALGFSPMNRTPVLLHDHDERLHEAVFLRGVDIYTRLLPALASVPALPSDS
Sequence of UniProt Q9BQ75 (Q9BQ75 whole entry, one chain of several): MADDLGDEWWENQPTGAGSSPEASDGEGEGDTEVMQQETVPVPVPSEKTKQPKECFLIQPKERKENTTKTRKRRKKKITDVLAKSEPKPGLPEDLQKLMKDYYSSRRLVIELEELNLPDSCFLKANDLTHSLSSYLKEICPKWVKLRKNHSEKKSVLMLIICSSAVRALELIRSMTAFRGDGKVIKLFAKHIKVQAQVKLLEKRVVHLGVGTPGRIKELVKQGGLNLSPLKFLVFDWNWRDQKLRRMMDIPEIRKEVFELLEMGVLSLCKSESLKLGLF
Sequence of UniProt Q6NVY1 (Q6NVY1 whole entry, one chain of several): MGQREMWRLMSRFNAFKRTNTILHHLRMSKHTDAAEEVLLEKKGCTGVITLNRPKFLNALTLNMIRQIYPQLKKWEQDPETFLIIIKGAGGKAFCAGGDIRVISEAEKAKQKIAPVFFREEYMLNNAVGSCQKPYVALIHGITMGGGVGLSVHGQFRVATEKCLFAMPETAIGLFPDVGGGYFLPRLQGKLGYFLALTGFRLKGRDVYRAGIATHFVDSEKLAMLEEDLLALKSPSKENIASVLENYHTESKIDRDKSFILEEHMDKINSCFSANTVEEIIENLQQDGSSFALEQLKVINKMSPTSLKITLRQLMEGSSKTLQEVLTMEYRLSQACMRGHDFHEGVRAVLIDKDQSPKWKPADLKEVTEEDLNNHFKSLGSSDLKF
Sequence of UniProt Q13615 (Q13615 whole entry, one chain of several): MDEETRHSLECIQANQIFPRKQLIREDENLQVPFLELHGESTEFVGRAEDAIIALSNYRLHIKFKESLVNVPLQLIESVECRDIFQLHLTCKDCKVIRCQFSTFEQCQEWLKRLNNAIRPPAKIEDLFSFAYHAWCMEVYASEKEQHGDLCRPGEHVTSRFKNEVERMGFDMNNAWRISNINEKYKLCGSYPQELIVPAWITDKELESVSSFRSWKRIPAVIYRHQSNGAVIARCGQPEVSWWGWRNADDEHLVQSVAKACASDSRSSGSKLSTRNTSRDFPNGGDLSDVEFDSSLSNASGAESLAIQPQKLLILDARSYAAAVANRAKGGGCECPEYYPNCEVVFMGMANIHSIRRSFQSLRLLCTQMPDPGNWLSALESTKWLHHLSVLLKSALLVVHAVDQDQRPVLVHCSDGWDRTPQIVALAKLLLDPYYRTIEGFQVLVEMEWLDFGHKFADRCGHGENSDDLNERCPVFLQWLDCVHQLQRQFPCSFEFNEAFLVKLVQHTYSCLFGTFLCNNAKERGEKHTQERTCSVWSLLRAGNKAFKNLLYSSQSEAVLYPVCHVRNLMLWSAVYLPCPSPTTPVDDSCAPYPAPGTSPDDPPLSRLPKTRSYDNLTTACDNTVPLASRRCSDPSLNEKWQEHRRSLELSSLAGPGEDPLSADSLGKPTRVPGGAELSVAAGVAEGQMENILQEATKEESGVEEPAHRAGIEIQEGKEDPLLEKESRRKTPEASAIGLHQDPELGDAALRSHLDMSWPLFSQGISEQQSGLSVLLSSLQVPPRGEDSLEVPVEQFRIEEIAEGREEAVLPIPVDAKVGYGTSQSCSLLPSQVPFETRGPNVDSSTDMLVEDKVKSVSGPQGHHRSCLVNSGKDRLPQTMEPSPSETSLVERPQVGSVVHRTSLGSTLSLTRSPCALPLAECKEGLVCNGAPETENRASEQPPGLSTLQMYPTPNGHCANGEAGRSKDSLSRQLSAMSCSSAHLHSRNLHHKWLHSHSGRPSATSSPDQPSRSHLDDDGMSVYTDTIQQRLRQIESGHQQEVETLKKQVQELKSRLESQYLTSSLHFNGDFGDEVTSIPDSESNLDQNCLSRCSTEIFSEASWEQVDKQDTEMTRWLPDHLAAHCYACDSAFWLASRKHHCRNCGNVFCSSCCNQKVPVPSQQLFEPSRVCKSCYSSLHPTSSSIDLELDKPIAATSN

Target	NP40-soluble protein abundance (concentration: 0.1mM)	NP40-soluble protein abundance (concentration: 0.5mM)	NP40-soluble protein abundance (concentration: 1mM)	NP40-soluble protein abundance (concentration: 2mM)	NP40-soluble protein abundance (concentration: 4mM)	NP40-soluble protein abundance (concentration: 6mM)	NP40-soluble protein abundance (concentration: 8mM)	NP40-soluble protein abundance (concentration: 10mM)
A0A0R4J2E2|Q9Y3T6|A0A0D9SG39|E5RHX3|E5RIK1|E5RIQ4 (UniProt Q9Y3T6)	0.88 ± 0.0067	0.877 ± 0.017	0.961 ± 0.019	0.923 ± 0.048	0.94794 ± 0.00022	0.908 ± 0.017	0.89 ± 0.034	0.9192 ± 0.0019
C9JMV9|Q03154|Q03154-4 (UniProt Q03154+C9JMV9)	1.03 ± 0.012	1.03 ± 0.011	0.97 ± 0.078	0.924 ± 0.036	0.954 ± 0.019	0.933 ± 0.031	0.94 ± 0.05	0.956 ± 0.12
A0A087WXI1|Q6NVY1 (UniProt Q6NVY1)	0.948 ± 0.045	0.945 ± 0.042	0.909 ± 0.082	0.875 ± 0.083	0.863 ± 0.087	0.867 ± 0.092	0.861 ± 0.096	0.841 ± 0.096
C9IY68|C9J384|Q9BQ75|Q9BQ75-2 (UniProt Q9BQ75)	0.945 ± 0.058	1.03 ± 0.083	1.06 ± 0.071	1.1 ± 0.058	1.17 ± 0.069	1.22 ± 0.094	1.23 ± 0.12	1.31 ± 0.04
G5E953|Q13615|Q13615-2|Q13615-3 (UniProt Q13615)	1.01 ± 0.036	0.987 ± 0.04	0.978 ± 0.063	0.953 ± 0.034	0.976 ± 0.045	0.963 ± 0.065	1 ± 0.042	0.971 ± 0.028
